From PubChem BioAssay
The source made the active and inactive calls.

Tests used:
[1] = test system: PRMT1 (protein arginine N-methyltransferase 1); assay: small molecules binding arginine methyltransferase PRMT1 – biochemical, small-molecule microarray, 635 nm fluorescence, primary screen (AID 1088); conditions: higher = more signal;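 note: binding of Prmt1 protein to compounds spotted on small-molecule microarray slides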
[2] = growth effects on S. cerevisiae YJM789 – YJM789 clinical isolate, OD600, 24 h, basal, primary screen (AID 1089); conditions: higher = more signal, called active from +8 up or from −8 down;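 note: growth of clinical yeast isolate S. cerevisiae YJM 789 seeded 1000 cells per well; test concentration not given here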
[3] = S. pombe growth modifiers, basal conditions – strain 972, OD600, 24 h, no modulator, primary screen (AID 1090);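 note: basal condition with compound alone and no growth modifier present; test concentration not given here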; conditions: S. pombe 972 growth, higher = more signal, called active from +8 up or from −8 down
[4] = budding yeast growth modifiers under rapamycin – strain BY4716, OD600, 96 h, primary screen (AID 1091); note: test concentration not given here; conditions: S. cerevisiae BY4716 + rapamycin, higher = more signal, called active from +8 up or from −8 down
[5] = target: Torsin-1A-interacting protein 2 (Homo sapiens) (UniProt Q8NFQ8); assay: small molecules binding lysate-expressed LULL1 – cell lysate, human LULL1 lysate, 635/667 nm fluorescence, primary screen (AID 1092); conditions: small-molecule microarray, hLULL1 lysate binding, 635 nm fluorescence; higher = more signal;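 note: probe is lysate of COS7 cells overexpressing human LULL1; score merges per-feature 667 nm fluorescence with signal-to-noise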
Chain of Torsin-1A-interacting protein 2 (Homo sapiens) (Q8NFQ8 whole entry, looked up): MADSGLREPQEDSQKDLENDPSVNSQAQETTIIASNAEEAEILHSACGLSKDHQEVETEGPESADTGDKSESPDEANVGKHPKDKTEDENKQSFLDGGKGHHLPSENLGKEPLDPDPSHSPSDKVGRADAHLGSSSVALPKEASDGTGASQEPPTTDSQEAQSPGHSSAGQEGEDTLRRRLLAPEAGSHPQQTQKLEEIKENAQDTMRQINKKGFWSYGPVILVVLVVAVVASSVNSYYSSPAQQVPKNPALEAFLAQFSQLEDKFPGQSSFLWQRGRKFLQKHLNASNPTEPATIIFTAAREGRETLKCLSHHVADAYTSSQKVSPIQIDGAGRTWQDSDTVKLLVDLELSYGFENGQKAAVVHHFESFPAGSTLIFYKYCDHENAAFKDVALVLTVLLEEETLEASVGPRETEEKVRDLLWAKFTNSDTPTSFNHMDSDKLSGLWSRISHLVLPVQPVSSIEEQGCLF

[6] = optical density change of DRC41 E. coli – strain DRC41, OD650, 24 h, E. coli filamentation project, primary screen (AID 1093);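 note: MC1000 strain lacking acrAB efflux and sulA so SOS filamentation is blocked; test concentration not given here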; conditions: E. coli DRC41 growth, higher = more signal, called active from +8 up or from −8 down
[7] = probe aLefty2 binding to arrayed compounds – biochemical, biotinylated probe, 635/667 nm fluorescence, primary screen (AID 1094); conditions: small-molecule microarray, higher = more signal;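 note: score merges spot fluorescence near 667 nm with spot signal-to-noise ratio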
[8] = test system: Noggin (protein binding on small-molecule microarray); assay: small molecules binding Noggin protein – biochemical, 635/667 nm fluorescence, primary screen (AID 1095); conditions: 635 nm fluorescence, higher = more signal;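 note: score merges 667 nm feature fluorescence with signal to noise over triplicate slides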
[9] = target: Neurogenic locus notch homolog protein 3 (Homo sapiens) (UniProt Q9UM47); assay: small molecules binding NOTCH3 protein – biochemical, 635/667 nm fluorescence, primary screen (AID 1096); conditions: small-molecule microarray, 635 nm fluorescence, higher = more signal
Chain of Neurogenic locus notch homolog protein 3 (Homo sapiens) (Q9UM47 whole entry, looked up): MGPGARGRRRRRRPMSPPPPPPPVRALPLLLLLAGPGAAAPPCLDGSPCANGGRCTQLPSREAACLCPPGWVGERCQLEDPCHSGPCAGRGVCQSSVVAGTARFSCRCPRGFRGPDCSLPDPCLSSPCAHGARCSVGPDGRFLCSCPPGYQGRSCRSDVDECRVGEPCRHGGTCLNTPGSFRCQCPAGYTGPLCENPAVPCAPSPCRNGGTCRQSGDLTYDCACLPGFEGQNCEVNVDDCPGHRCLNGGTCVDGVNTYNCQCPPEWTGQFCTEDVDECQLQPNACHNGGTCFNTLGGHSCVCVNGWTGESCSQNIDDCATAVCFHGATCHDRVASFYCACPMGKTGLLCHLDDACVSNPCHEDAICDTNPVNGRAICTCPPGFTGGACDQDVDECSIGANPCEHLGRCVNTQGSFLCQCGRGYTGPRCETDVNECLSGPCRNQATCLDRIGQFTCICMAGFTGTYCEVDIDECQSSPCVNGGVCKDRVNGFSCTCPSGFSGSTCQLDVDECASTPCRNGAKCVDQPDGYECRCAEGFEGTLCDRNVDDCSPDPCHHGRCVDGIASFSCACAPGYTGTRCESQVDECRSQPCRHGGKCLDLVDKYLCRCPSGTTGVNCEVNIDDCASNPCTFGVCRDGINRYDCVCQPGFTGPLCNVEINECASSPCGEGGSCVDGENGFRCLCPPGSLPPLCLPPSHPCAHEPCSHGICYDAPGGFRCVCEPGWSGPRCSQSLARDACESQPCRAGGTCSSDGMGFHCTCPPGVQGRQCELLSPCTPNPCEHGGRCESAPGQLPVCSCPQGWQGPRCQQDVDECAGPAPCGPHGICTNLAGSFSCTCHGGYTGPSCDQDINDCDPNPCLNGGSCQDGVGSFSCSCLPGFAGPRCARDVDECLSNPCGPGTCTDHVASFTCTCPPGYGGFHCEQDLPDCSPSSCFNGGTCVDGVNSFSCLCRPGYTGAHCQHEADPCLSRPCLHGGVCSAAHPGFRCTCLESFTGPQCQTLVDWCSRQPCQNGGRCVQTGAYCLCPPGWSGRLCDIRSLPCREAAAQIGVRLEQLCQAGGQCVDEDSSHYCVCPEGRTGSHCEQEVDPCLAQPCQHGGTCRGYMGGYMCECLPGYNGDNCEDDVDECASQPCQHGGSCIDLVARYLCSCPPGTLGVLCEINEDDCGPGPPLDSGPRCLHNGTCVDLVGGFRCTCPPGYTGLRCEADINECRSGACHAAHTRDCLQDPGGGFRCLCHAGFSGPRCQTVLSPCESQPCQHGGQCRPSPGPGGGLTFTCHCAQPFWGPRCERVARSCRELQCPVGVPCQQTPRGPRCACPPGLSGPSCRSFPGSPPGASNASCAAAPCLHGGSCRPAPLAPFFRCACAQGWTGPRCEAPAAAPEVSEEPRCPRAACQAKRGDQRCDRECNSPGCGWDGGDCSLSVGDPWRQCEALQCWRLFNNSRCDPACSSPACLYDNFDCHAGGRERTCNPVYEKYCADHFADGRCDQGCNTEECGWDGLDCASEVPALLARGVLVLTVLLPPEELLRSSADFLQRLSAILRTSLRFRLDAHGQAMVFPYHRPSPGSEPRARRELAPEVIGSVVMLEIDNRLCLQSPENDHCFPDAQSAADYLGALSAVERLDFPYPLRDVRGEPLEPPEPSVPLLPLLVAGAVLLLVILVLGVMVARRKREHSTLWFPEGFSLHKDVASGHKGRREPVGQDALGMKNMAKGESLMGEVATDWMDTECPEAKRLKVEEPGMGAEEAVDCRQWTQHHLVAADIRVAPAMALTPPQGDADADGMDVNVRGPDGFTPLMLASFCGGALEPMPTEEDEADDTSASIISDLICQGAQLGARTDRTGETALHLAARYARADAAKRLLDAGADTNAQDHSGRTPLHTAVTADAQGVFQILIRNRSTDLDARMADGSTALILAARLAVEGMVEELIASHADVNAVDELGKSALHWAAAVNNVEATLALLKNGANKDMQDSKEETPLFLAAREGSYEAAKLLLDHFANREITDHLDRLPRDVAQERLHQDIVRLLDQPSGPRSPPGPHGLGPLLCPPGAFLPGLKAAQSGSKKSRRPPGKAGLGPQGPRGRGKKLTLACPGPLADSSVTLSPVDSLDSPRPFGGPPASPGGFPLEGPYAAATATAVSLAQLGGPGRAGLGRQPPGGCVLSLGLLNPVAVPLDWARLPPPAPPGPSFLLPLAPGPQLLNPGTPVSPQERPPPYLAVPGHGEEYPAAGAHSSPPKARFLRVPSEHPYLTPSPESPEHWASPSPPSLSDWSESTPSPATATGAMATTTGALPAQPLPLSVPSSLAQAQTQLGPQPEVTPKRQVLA

[10] = probe aEGFR binding to arrayed compounds – biochemical, biotinylated probe, 635/667 nm fluorescence, primary screen (AID 1097); conditions: small-molecule microarray, higher = more signal;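 note: probe is a biotinylated anti-EGFR antibody binding compounds printed on slides; score combines fluorescence near 667 nm and signal to noise of each spot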
[11] = test system: Plasmodium falciparum Sir2 (PF13_0152, Sir2A); assay: Plasmodium falciparum Sir2A binding compounds – biochemical, small-molecule microarray, 635 nm fluorescence, primary screen (AID 1098); conditions: fluorescence 635 nm, higher = more signal;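 note: score merges spot fluorescence intensity with its signal-to-noise ratio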
[12] = probe aDKK1 binding to arrayed compounds – biochemical, biotinylated probe, 635/667 nm fluorescence, primary screen (AID 1099); conditions: small-molecule microarray, higher = more signal;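 note: score merges 667nm spot fluorescence with signal to noise across triplicate slides; reference of the scale not given here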
[13] = probe aCHRDL2 binding to arrayed compounds – biochemical, biotinylated probe, 635/667 nm fluorescence, primary screen (AID 1100); conditions: small-molecule microarray, higher = more signal
[14] = change in splice reporter luminescence, either direction, cell-based, HEK293, spliceosome inhibition project, primary screen (AID 1101); conditions: HEK293 splicing luciferase reporter, 24 h, higher = more signal, called active from +8 up or from −8 down;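 note: HEK293 cells carrying a splicing-competent luciferase reporter gene; test concentration not given here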
[15] = target: Fibroblast growth factor 10 (Homo sapiens) (UniProt O15520); assay: compounds binding fibroblast growth factor 10 – biochemical, small-molecule microarray, 635 nm fluorescence, primary screen (AID 1102); conditions: FGF10 binding, fluorescence 635 nm, higher = more signal
Chain of Fibroblast growth factor 10 (Homo sapiens) (O15520 whole entry, looked up): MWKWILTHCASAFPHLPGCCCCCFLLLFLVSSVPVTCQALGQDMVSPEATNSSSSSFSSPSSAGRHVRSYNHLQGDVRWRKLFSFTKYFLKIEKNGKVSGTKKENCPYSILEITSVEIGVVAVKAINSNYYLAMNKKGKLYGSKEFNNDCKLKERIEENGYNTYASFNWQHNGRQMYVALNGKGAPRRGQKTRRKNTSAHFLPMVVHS

[16] = test system: glycogen synthase kinase-3 (GSK3A per assay name; protocol says GSK3B); assay: compounds binding glycogen synthase kinase-3 – biochemical, small-molecule microarray, 635 nm fluorescence, GSK3A, primary screen (AID 1103); conditions: fluorescence 635 nm, higher = more signal; note: the record names both GSK3A and GSK3B
[17] = target: Epidermal growth factor receptor (Homo sapiens) (UniProt P00533); assay: compounds binding epidermal growth factor receptor – biochemical, small-molecule microarray, 635 nm fluorescence, primary screen (AID 1104); conditions: EGFR binding, higher = more signal;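 note: score merges 667 nm emission intensity with spot signal to noise over triplicate slides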
Chain of Epidermal growth factor receptor (Homo sapiens) (P00533 whole entry, looked up): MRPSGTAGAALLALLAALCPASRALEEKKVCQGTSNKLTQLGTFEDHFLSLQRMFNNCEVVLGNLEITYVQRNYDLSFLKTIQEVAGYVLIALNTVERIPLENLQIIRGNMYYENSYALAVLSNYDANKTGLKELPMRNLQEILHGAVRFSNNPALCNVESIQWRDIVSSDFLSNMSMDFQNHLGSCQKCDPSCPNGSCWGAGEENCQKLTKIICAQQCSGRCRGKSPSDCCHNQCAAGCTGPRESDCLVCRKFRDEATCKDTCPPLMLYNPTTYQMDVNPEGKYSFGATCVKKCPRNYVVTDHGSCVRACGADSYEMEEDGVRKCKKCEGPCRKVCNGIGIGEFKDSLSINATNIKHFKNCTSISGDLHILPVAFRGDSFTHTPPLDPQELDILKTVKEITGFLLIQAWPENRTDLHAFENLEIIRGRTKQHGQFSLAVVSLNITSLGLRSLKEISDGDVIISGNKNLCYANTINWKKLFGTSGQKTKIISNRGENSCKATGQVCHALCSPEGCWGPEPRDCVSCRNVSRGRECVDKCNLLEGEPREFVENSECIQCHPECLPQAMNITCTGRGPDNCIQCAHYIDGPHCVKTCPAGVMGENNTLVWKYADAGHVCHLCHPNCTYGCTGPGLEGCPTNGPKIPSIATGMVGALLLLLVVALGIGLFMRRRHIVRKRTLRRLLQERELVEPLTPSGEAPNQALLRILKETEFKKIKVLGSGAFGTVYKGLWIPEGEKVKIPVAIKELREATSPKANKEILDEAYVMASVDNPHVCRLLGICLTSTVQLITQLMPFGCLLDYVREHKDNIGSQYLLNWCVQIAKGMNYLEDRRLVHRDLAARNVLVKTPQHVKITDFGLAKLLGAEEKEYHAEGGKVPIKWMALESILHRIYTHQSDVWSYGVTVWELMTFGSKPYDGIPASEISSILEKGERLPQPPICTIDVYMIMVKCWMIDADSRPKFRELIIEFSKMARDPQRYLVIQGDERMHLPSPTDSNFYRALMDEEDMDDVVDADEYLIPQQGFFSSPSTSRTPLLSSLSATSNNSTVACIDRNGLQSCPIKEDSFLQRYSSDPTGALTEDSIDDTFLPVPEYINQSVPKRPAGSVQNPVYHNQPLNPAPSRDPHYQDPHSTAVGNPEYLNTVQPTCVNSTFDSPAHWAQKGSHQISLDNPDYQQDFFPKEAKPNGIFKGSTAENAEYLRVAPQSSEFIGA

[18] = target: Follistatin-related protein 3 (Homo sapiens) (UniProt O95633); assay: compounds binding follistatin-related protein 3 – biochemical, small-molecule microarray, 635 nm fluorescence, primary screen (AID 1105); conditions: FSTL3 binding, higher = more signal;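 note: score merges emission near 667 nm and signal to noise per printed spot across three slides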
Chain of Follistatin-related protein 3 (Homo sapiens) (O95633 whole entry, looked up): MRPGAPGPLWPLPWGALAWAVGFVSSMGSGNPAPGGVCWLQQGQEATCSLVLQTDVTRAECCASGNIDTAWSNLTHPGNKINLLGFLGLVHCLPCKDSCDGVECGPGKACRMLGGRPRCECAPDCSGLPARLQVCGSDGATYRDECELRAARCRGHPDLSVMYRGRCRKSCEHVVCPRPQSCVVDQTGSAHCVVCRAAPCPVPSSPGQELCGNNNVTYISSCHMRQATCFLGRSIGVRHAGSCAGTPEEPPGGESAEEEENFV

[19] = target: Dickkopf-related protein 1 (Homo sapiens) (UniProt O94907); assay: small molecules binding DKK1 protein – biochemical, small-molecule microarray, 635 nm fluorescence scan, primary screen (AID 1106); conditions: higher = more signal;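 note: score merges emission near 667 nm with signal to noise over three replicate slides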
Chain of Dickkopf-related protein 1 (Homo sapiens) (O94907 whole entry, looked up): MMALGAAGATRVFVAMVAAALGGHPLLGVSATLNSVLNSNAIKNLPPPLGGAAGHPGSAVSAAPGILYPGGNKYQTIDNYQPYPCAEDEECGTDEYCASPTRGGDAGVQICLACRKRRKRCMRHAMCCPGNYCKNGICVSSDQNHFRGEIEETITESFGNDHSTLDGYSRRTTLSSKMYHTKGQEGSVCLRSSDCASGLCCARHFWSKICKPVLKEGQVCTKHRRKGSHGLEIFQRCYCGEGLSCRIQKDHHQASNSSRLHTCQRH

[20] = test system: Inhibin beta A chain (activin A); assay: small molecules binding activin A – biochemical, small-molecule microarray, 635 nm fluorescence scan, primary screen (AID 1107); conditions: INHBA, higher = more signal;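 note: mouse activin A protein probed at 4.33 µg/mL on printed slides; score merges bound-protein fluorescence near 667 nm with spot signal-to-noise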

Structure (SMILES)	composite z-score [1]	z-score [2]	z-score [3]	z-score [4]	composite z-score [5]	z-score [6]	composite z-score [7]	composite z-score [8]	composite z-score [9]	composite z-score [10]	composite z-score [11]	composite z-score [12]	composite z-score [13]	z-score [14]	composite z-score [15]	composite z-score [16]	composite z-score [17]	composite z-score [18]	composite z-score [19]	composite z-score [20]
CCOC(=O)[C@H](Cc1ccccc1)NC(=O)CCC1CC(OC(=O)NCc2cccc3ccccc23)CC2(CCCC(COC(=O)NCc3ccccc3)O2)O1 (stereo not given in full)	1.04	-2.28 (inactive)	-2.51 (inactive)	-0.414 (inactive)	0.728	-1.42 (inactive)	-0.0931	0.547	0.955	-0.142	0.388	-0.208	-0.285	-2.41 (inactive)	0.286	-0.231	0.173	0.689	0.223	0.103
CC(C)CCN1CCc2nc(COc3ccccc3)c3c(c2C1)CO[C@@H](C)C3	0.0135	0.377 (inactive)	-0.438 (inactive)	-0.531 (inactive)	1.25	1.17 (inactive)	0.111	-0.0126	-0.149	-0.123	0.605	0.179	0.844	0.893 (inactive)	-0.185	-0.113	-0.0715	-0.204	-0.471	0.71
O=C1OCCC=C1C(O)CCc1ccccc1 (stereo not given)	-1.06	-0.857 (inactive)	-0.113 (inactive)	-0.665 (inactive)	-0.119	0.353 (inactive)	-0.0324	0.433	0.67	0.0009	0.11	-0.344	-0.293	-0.278 (inactive)	0.248	0.216	0.386	0.527	0.586	0.62
CC(C)[C@@H](OCc1ccccc1)[C@H](C)C=NOC[C@@H](O)COCc1ccco1	-0.0832	-1.64 (inactive)	-4.1 (inactive)	-1.15 (inactive)	-0.425	0.799 (inactive)	-0.364	0.0964	-0.0957	-0.357	-0.887	-0.869	-0.666	-0.129 (inactive)	-0.557	-0.279	-1.11	-0.94	-1.62	-3.73
CO[C@H]1COC(=O)[C@@H](Cc2ccccc2)NC(=O)[C@@H](C)COC(=O)CCC[C@@H]1C	0.231	-0.875 (inactive)	-0.301 (inactive)	-0.784 (inactive)	-0.502	0.17 (inactive)	-0.185	0.304	-0.0051	-0.0152	-0.0517	-0.242	-0.539	-0.498 (inactive)	0.517	-0.431	0.304	0.379	0.601	0.296
